MK inhibit: inhibitors of Streptococcus pneumoniae mevalonate kinase | 65,000 tested, 0.48% active | inhibition, % at 10 µM | purified MK, PK/LDH-coupled NADH absorbance 340 nm;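 active means ranked among the strongest by inhibition in the single 10 µM screen, a fixed top-ranked set picked for dose follow-up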
DPM-DC inhibit: S. pneumoniae DPM-DC inhibition | purified DPM-DC, PK/LDH coupled NADH fluorescence | calls only at 10 µM | 65,000 tested, 0.49% active | AID 556;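 active means the 320 compounds with the highest percent inhibition in the single-dose primary screen, excluding strongly autofluorescent ones, cut at about 32% in these data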;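 further: kinetic rate of NADH fluorescence loss reporting ADP formed by the decarboxylase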
Spn PMK inh: S. pneumoniae PMK inhibition; purified PMK, PK/LDH-coupled NADH absorbance 340 nm; inhibition, % at 10 µM; 65,000 tested, 0.49% active; AID 539;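 active means top-ranked compounds by inhibition in the single 10 µM screen, taking a fixed number of the strongest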
Autofluor 339: intrinsic fluorescence of library compounds, ex339/em460 – biochemical, MLSMR library, data from DPM-DC assay, artefact control, profiling panel | AID 709 | compound autofluorescence, ex339/em460 nm, NADH buffer; active compounds read high; 1 = no-compound wells, NADH background | 65,000 tested, 5.5% active | fluorescence fold increase at 10 µM;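 active means at 10 µM, mean starting fluorescence two-fold or more over control wells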;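 further: signal is the first read of a kinetic run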
NADH coupling: blocks coupling enzymes of NAD/NADH assays; AID 774; 65,000 tested, 0.02% active; coupled PK/LDH NADH assays, four targets; IC50, µM (series often up to 10 µM);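 active means single-dose screening hits from any of four coupled enzyme assays that gave an IC50 when retested across doses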;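 further: the DPM-DC format reads NADH fluorescence rather than 340 nm absorbance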
A340 absorber: compound absorbs light at 340 nm; fold change at 10 µM; compound absorbance at 340 nm, fold over control; AID 708; 65,000 tested, under 10 active;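 active means at 10 µM dose, initial 340 nm absorbance at least 2 fold that of control wells; inactive means change under 2 fold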;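 further: initial absorbance extrapolated from kinetic A340 decline of NADH oxidation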
Hits are given with their value. Rows were chosen to be rich in hits. Some 6.8% of all compounds tested hit in one or more screens of this group.

For O=C(C1CC1)N1CCN=C1SCc1ccccc1Cl the results were MK inhibit inactive, DPM-DC inhibit inactive, Spn PMK inh inactive, Autofluor 339 inactive, NADH coupling inactive and A340 absorber inactive.
For COc1ccc(CN2CCN(C(=O)c3ccco3)CC2)cc1OCc1ccccc1 the results were MK inhibit 52.0, DPM-DC inhibit inactive, Spn PMK inh inactive, Autofluor 339 inactive, NADH coupling inactive and A340 absorber inactive.
Cc1cc2n(n1)C(c1sccc1C)Nc1ccccc1-2 (stereo not drawn) was read as MK inhibit inactive, DPM-DC inhibit inactive, Spn PMK inh inactive, Autofluor 339 inactive, NADH coupling inactive and A340 absorber inactive.
Cn1c(C(=O)NCc2ccccn2)cc2c(=O)n3ccccc3nc21 was read as MK inhibit inactive, Spn PMK inh inactive, Autofluor 339 4.9, NADH coupling inactive and A340 absorber inactive.
For CC(=O)n1c2ccccc2c2c1c1ccccc1n2C the results were MK inhibit inactive, Spn PMK inh inactive, Autofluor 339 2.09, NADH coupling inactive and A340 absorber inactive.
Cc1cc2n(n1)C(c1c[nH]c3ccccc13)Nc1ccccc1-2 (stereo not drawn) was read as MK inhibit inactive, DPM-DC inhibit inactive, Spn PMK inh inactive, Autofluor 339 2.35, NADH coupling inactive and A340 absorber inactive.
For OCCCCNc1cccc2ccccc12 the results were MK inhibit inactive, Spn PMK inh inactive, Autofluor 339 3.72, NADH coupling inactive and A340 absorber inactive.
Screening O=C(CNC(=O)c1cnccn1)Nc1ccc(F)c(F)c1F returned MK inhibit inactive, DPM-DC inhibit inactive, Spn PMK inh inactive, Autofluor 339 inactive, NADH coupling inactive and A340 absorber inactive.
O=c1c2cc(N3CCOCC3)ccc2[nH]c(=S)n1CCCN1CCN(c2ccccc2F)CC1 was read as MK inhibit inactive, DPM-DC inhibit active, Spn PMK inh inactive, Autofluor 339 3.5, NADH coupling inactive and A340 absorber inactive.
Screening CCN(CC)CCCN1C(=O)c2oc3ccccc3c(=O)c2C1c1cc(OC)ccc1OC (stereo not drawn) returned MK inhibit inactive, DPM-DC inhibit inactive, Spn PMK inh inactive, Autofluor 339 inactive, NADH coupling inactive and A340 absorber inactive.
`Cc1nc2ccc(C(C(F)(F)F)(C(F)(F)F)C(F)(F)F)cc2[nH]1` gave MK inhibit inactive, DPM-DC inhibit inactive, Spn PMK inh inactive, Autofluor 339 inactive, NADH coupling inactive and A340 absorber inactive.
For COc1nc(-c2ccccc2)ccc1-c1noc(COc2ccccc2)n1 the results were MK inhibit inactive, Spn PMK inh inactive, Autofluor 339 2.1, NADH coupling inactive and A340 absorber inactive.
`CN(C)C=Nc1ccc2nn(-c3ccccc3)nc2c1` gave MK inhibit inactive, Spn PMK inh inactive, Autofluor 339 2.2, NADH coupling inactive and A340 absorber inactive.
COc1ccc(N(C)S(=O)(=O)c2c(C)[nH]c(=O)[nH]c2=O)cc1 was read as MK inhibit inactive, DPM-DC inhibit inactive, Spn PMK inh inactive, Autofluor 339 inactive, NADH coupling inactive and A340 absorber inactive.
`c1ccc(-c2noc(-c3ccco3)n2)nc1` gave MK inhibit inactive, DPM-DC inhibit inactive, Spn PMK inh inactive, Autofluor 339 inactive, NADH coupling inactive and A340 absorber inactive.
For COc1ccccc1-c1coc2c(CN3CCN(CCO)CC3)c(O)ccc2c1=O the results were MK inhibit inactive, Spn PMK inh inactive, Autofluor 339 3, NADH coupling inactive and A340 absorber inactive.
For COc1ccc(-c2nc(NC(=O)CSc3nnc(C)s3)ns2)cc1 the results were MK inhibit inactive, DPM-DC inhibit inactive, Spn PMK inh inactive, Autofluor 339 2.8, NADH coupling inactive and A340 absorber inactive.
CCOc1cc2c(C)cc(=O)oc2cc1Cl was read as MK inhibit inactive, DPM-DC inhibit inactive, Spn PMK inh inactive, Autofluor 339 inactive, NADH coupling inactive and A340 absorber inactive.
For CC1CCN(c2ccc(C(=O)O)cc2N)CC1 the results were MK inhibit inactive, DPM-DC inhibit inactive, Spn PMK inh inactive, Autofluor 339 inactive, NADH coupling inactive and A340 absorber inactive.
Screening COc1cc2c(cc1OC)-c1cc(NC3CCCCC3)nc(=O)n1CC2 returned MK inhibit inactive, DPM-DC inhibit inactive, Spn PMK inh inactive, Autofluor 339 inactive, NADH coupling inactive and A340 absorber inactive.
Screening FC(F)(F)c1cccc(N2CCN(Cc3cccnc3)CC2)c1 returned MK inhibit 56, DPM-DC inhibit inactive, Spn PMK inh inactive, Autofluor 339 inactive, NADH coupling inactive and A340 absorber inactive.
`Cc1cccn2c(=O)c3cc(C#N)c(=O)n(Cc4cccnc4)c3nc12` gave MK inhibit inactive, Spn PMK inh inactive, Autofluor 339 3.8, NADH coupling inactive and A340 absorber inactive.
Screening O=C1CCCC2=C1C(c1ccncc1)c1c(nc(SCc3ccccc3Cl)[nH]c1=O)N2 (stereo not drawn) returned MK inhibit inactive, DPM-DC inhibit inactive, Spn PMK inh inactive, Autofluor 339 2.14, NADH coupling inactive and A340 absorber inactive.
Screening CN(C)CCNC(=O)c1ccc(CS(=O)(=O)c2ccc(Br)cc2)o1 returned MK inhibit inactive, DPM-DC inhibit inactive, Spn PMK inh inactive, Autofluor 339 inactive, NADH coupling inactive and A340 absorber inactive.
CNc1nc(C)c(C(=O)OCc2ccccc2)s1 was read as MK inhibit inactive, DPM-DC inhibit inactive, Spn PMK inh inactive, Autofluor 339 inactive, NADH coupling inactive and A340 absorber inactive.
Cc1ccc(-n2c(=O)c(C#N)cc3c(=O)n4ccccc4nc32)cc1 was read as MK inhibit inactive, Spn PMK inh inactive, Autofluor 339 3.26, NADH coupling inactive and A340 absorber inactive.
Screening CCOc1ccc(-c2cc(C(=O)N3CCN(c4ccccn4)CC3)c3ccccc3n2)cc1 returned MK inhibit inactive, DPM-DC inhibit inactive, Spn PMK inh inactive, Autofluor 339 inactive, NADH coupling inactive and A340 absorber inactive.
CCN(CC)S(=O)(=O)c1ccc2c(c1)nc(SCc1nc3ccsc3c(=O)[nH]1)n2CC was read as MK inhibit inactive, DPM-DC inhibit inactive, Spn PMK inh inactive, Autofluor 339 inactive, NADH coupling inactive and A340 absorber inactive.
CC(C)c1ccc2oc(-c3ccc(NC(=O)c4ncn[nH]4)cc3)nc2c1 was read as MK inhibit inactive, Spn PMK inh inactive, Autofluor 339 3.6, NADH coupling inactive and A340 absorber inactive.
`O=c1[nH]c(-c2ccccc2O)nc2c1CCCC2` gave MK inhibit inactive, DPM-DC inhibit inactive, Spn PMK inh inactive, Autofluor 339 3.33, NADH coupling inactive and A340 absorber inactive.
CCC1=NC(c2ccccc2OC)N(O)C1(C)C (stereo not drawn) was read as MK inhibit inactive, DPM-DC inhibit inactive, Spn PMK inh inactive, Autofluor 339 inactive, NADH coupling inactive and A340 absorber inactive.
